Bioassay records from PubChem BioAssay.
HT1080 IDH1KD tx: qHTS for induction of synthetic lethality in tumor cells producing 2HG: qHTS for the HT-1080-IDH1KD cell line; HT-1080 IDH1 knockdown viability, ATP luminescence, 48 h; Potency, µM (top dose mostly 46.1 µM), without a hit: at the highest dose activity, negative = toxicity, most hits filed as cytotoxic; 2% of 360,000 active;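 further: potency means the concentration at half of the fitted maximal effect; 0% = DMSO wells and -100% = cell-free medium wells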
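In this qHTS, HT-1080 cells depleted of IDH1 are exposed for 48 h at 37 °C to compound titrations. Toxicity is scored from CellTiter-Glo luminescence, with DMSO as full viability and medium alone as none.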
DT40 TDP1 no CPT: qHTS for Inhibitors of human tyrosyl-DNA phosphodiesterase 1 (TDP1): qHTS in cells in absence of CPT; AID 686978, 2013; Potency, µM (titrated, usually from 46.2 µM), without a hit: at the highest dose activity change, negative = growth inhibition, most hits filed as inhibitors; 15% of 420,000 active; DT40 Tdp1-/- hTDP1 cells, no CPT, ATP luminescence, 48 h; further: potency means the concentration at half of the fitted maximal effect; nearly all actives have a fitted effect of over 55% in size
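Chicken DT40 Tdp1-/- cells complemented with human TDP1, screened without camptothecin (DMSO vehicle only), 400 cells/well. Compounds pin-transferred, cells incubated at 37 °C for at least 48 hr. Growth read as ATP-dependent luminescence (CellTiter-Glo, 30 min at RT).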
HT1080-NT tox: qHTS for induction of synthetic lethality in tumor cells producing 2HG: qHTS for the HT-1080-NT fibrosarcoma cell line. 1.6% of 360,000 active. HT-1080-NT fibrosarcoma viability, CellTiter-Glo ATP luminescence, 48 h. Potency, µM (doses to about 46.1 µM), for inactives: at the top dose activity, negative = less viability, actives largely listed as cytotoxic. AID 686970, 2013;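 further: NT is the 2HG producing partner of a matched IDH1 knockdown line; potency means the concentration at half of the fitted maximal effect; 0% = DMSO-treated cells and -100% = media-only wells without cells; nearly all actives have a fitted effect of over 55% in size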
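HT-1080-NT; 750 cells/well; 5% FBS RPMI; 48 h compound, 37 degrees C; CellTiter-Glo luminescence; curve fitting and curve-class assignment.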
IL1B secr inh: qHTS for Inhibitors of Inflammasome Signaling: IL-1-beta AlphaLISA Primary Screen; activity change, % at 57.5 µM; THP-1 LPS/ATP IL-1B secretion, AlphaLISA, 16 h; stronger effect = lower value; AID 743279, 2014; 4.7% of 360,000 active; in the data active means activity change below about -50%; inconclusive means mostly about -30% to -49%
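THP-1 cells pretreated 1 hr with compounds (up to 57.5 uM final), then stimulated with LPS (250 ng/mL final) plus ATP (1.25 mM final); secreted IL-1B measured by AlphaLISA after 16 hr, decreased signal indicating inhibition.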
TDP1 cell CPT: qHTS for Inhibitors of human tyrosyl-DNA phosphodiesterase 1 (TDP1): qHTS in cells in presence of CPT; chicken DT40 Tdp1-/-;hTDP1 cells + 20 nM CPT, ATP luminescence, 48 h; Potency, µM (titrated, usually from 46.2 µM), for the others: top-dose activity change, negative = growth inhibition, usual class: inhibitors; 12% of 420,000 active; further: potency means the concentration at half of the fitted maximal effect; nearly all actives have a fitted effect of over 55% in size
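Chicken DT40 Tdp1-/- cells complemented with human TDP1, 400 cells/well, exposed to compounds plus 20 nM camptothecin for at least 48 h at 37 C; viability read as ATP content by CellTiter-Glo luminescence.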
Numbers without * were called inactive; i = inactive; ? = inconclusive; / = no result shown. The list is not random: actives were taken first. Their share in the collection is about 19%. Unless noted, the call rests on the fitted dose curve; in most records, active means well fitted curve in the direction sought with a large enough effect; inconclusive means small, poorly fitted or top-dose-only effect, or another doubt; inactive means no such curve, though single readings can be large; an effect the other way counts as inactive or inconclusive. Unless noted, on the % scale 0 is the no-effect control and ±100 the full control effect.

SMILES	HT1080 IDH1KD tx	DT40 TDP1 no CPT	HT1080-NT tox	IL1B secr inh	TDP1 cell CPT
Cc1ccc(S(=O)c2ccc([N+](=O)[O-])c3nonc23)cc1 (configuration not stated)	-5%	3.3µM*	-12%	?	2.6µM*
COc1ccccc1N1CCN(C(=O)CSc2nc3ccccc3nc2Cc2ccc(C)cc2)CC1	/	?	/	/	16µM*
CCN(CC(=O)NCc1ccc(Cl)cc1)C(=O)CSCC(=O)Nc1ccc(C)cc1	-9%	-19%	-14%	-93*	-15%
CC(=O)C1(C)C(=O)N(c2ccc(F)cc2)C(=O)N1c1ccc(F)cc1 (configuration not stated)	?	9%	22%	-14	12%
COCCNC(=O)c1ccc2nc(CCc3ccccc3)oc2c1	/	4%	/	/	11%
CC(=O)Nc1ccc(S(=O)(=O)N2CCN=C2SCc2cccc(C)c2)cc1	-1%	?	0%	i	?
Fc1ccc(Br)cc1C1C=C(c2ccc(Br)s2)Nc2ncnn21 (configuration not stated)	1.2µM*	0.65µM*	1.3µM*	-11	0.92µM*
CCOc1ccccc1NC(=O)c1cc2ccc3cccnc3c2[nH]1	/	-20%	/	/	17%
COc1ccc(CNC(=O)c2ccc3c(c2)N(Cc2ccccc2)C(=O)c2ccccc2S3(=O)=O)cc1	/	-23%	/	/	?
COc1ccc(-c2noc(CCC(=O)N3CCN(Cc4ccccc4)CC3)n2)cc1	1%	?	-1%	-7	-28%
Cc1ccc(Cl)cc1NC(=O)COC(=O)CC1CC2CCC1C2 (configuration not stated)	10%	0%	9%	10	-21%
Nc1ncnc(Sc2ccccc2)c1[N+](=O)[O-]	-2%	-19%	-3%	-103*	-3%
O=C(O)C1CCCN1S(=O)(=O)c1cccc2nsnc12 (configuration not stated)	14%	-20%	1%	1	1%
CC(=O)c1cccc(NC(=O)C2Cc3c(-c4ccc(Cl)cc4)ccnc3O2)c1 (configuration not stated)	?	10µM*	?	-8	?
O=C(OC(C(=O)NCC1CCCO1)c1ccccn1)c1cccs1 (configuration not stated)	14%	-3%	0%	-56*	-2%
COc1ccc(N2CCN(C(=O)CNC(=O)c3nn(-c4ccc(OC)cc4)c(=O)c4ccccc34)CC2)cc1	-5%	18µM*	-6%	?	?
O=C(NCCCc1nc2ccccc2n1Cc1ccc(Cl)cc1Cl)c1ccco1	/	?	/	/	23µM*
Cc1ccc2c(c1)sc1nc(=O)n(-c3ccc(Cl)cc3)c(=O)n12	6%	-17%	5%	-5	-9%
CN(C)CCC(=O)N1c2ccccc2Sc2ccc(C(F)(F)F)cc21	4%	?	1%	-3	23µM*
CCC(C)(C)n1nnnc1C(c1cccs1)N1CCc2ccccc21 (configuration not stated)	-9%	16µM*	-25%	3	29µM*
COc1cc(NC(=O)c2ccc([N+](=O)[O-])cc2)c(OC)cc1NC(=O)CC(C)C	7%	11%	7%	-7	1%
Cc1ccc(-c2csc(-c3nc(-c4ccc(Br)s4)cs3)n2)cc1	/	-5%	/	/	2%
Cc1cccn2c(=O)c(/C=C(\C#N)C(=O)NC3CCS(=O)(=O)C3)c(Oc3ccc(F)cc3)nc12 (configuration not stated)	?	21µM*	?	-25	?
C#Cc1ccc2c(c1)COc1c3ccccc3nn1-2	-6%	?	-4%	-7	10µM*
CCNC(=S)N(Cc1cccs1)Cc1cc2cc(OCC)ccc2[nH]c1=O	11%	16µM*	4%	-2	?
CCCN1CCC(=O)N([C@H](CSc2ccc(OC)cc2)Cc2ccccc2)CC1	0%	18µM*	3%	7	?
CCCCn1c(N)c(N(CC(C)C)C(=O)c2ccc(OC)c(S(=O)(=O)N3CCOCC3)c2)c(=O)[nH]c1=O	14%	2%	6%	12	2%
